The record followed here is PubChem BioAssay AID485317 (Broad Institute, 2010).

The campaign covered roughly 290,000 compounds. About 11,000 (3.8%) were called active. Only a selection was taken, and actives are over-represented in it overall. Values without a mark were called inactive.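 How the source made its calls: active means mean replicate inhibition above about 79%, with every replicate also reaching it (limit read from the data); inconclusive means only one of the two criteria met; inactive means mean below limit and not every replicate reaching it.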

This experiment deals with FAD-linked sulfhydryl oxidase ALR (Homo sapiens) (UniProt P55789). The experiment is described as follows: ALR-catalysed DTT oxidation blockers – biochemical, H2O2 detection, HRP-luminol luminescence, single point, primary screen (AID 485317). Particulars: purified ALR, stronger effect = higher value, concentration not given here.
Chain of FAD-linked sulfhydryl oxidase ALR (Homo sapiens) (P55789 whole entry, looked up): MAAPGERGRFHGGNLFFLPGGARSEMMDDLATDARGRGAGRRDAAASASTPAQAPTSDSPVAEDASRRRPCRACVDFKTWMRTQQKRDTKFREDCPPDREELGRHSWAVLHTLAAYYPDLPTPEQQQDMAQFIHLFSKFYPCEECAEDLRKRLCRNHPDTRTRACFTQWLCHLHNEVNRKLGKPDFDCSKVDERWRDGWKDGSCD
What is called inhibition is the drop in the measured response relative to a control, in per cent. Turning to `CCOc1cc(/C=N/NC(=O)c2cc(-c3ccccc3)nc3ccccc23)ccc1O`, the inhibition is 12.6%.
On to `CN(C)CCn1c2c(c(SCC(=O)NCc3ccccc3)nc1=O)CCC2`, for which the inhibition was -45.9%.
Then `O=C(OCC(=O)N1CCN(c2ccccc2)CC1)c1ccc([N+](=O)[O-])s1`, with -44.6%.
For `CCCCCCSc1ccc(-c2nc3ccc(Cl)cn3c2NCc2ccccc2)cc1` the value was -0.616%; for `COc1ccc(NC(C)=O)cc1NC(=O)CN1CCN(c2ccccn2)CC1`, -9.42%.
Then `O=C(Nc1ccc(NC(=O)c2ccccc2F)cc1)c1ccccc1F`, with -9.75%; and `Cc1cc(NC(=O)COc2ccc([N+](=O)[O-])cc2)no1`, with 8.23%.
Turning to `Cc1ccc(NC(=O)CSc2nc(=O)n(CCN(C)C)c3c2CCCC3)c(C)c1`, the inhibition is 5.62%.
Then `COc1cc(C(=S)NCc2ccccc2)cc(Br)c1O`, with 88.4% (active).
On to `CCN(CC)CCCNC(=O)COc1ccc2oc3c(c2c1)CCCC3`, for which the inhibition was 83.3% (active).
Then `COc1ccc(Cc2nnc(SCC(=O)Nc3ccc(C)c(Cl)c3)[nH]c2=O)cc1`, with -4.08%; and `CC1Cc2ccccc2N1S(=O)(=O)c1cccc(C(=O)OCC(=O)N2CCOCC2)c1` (configuration not stated), with 2.06%.
For `COc1ccc(Nc2ncnc3sc(C)cc23)cc1` the value was 7.07%; for `Cc1[nH]c2ccccc2c1/C=N/NC(=O)CNC(=O)c1ccc2c(c1)OCO2`, -4.62%; for `COc1ccc(/C=C(\C#N)C(=O)ONC2=NCCCCC2)cc1`, 12.1%.
For `O=C(O)C(c1ccccc1)N1C(=O)/C(=C\c2ccc(-c3cccc(Cl)c3)o2)SC1=S` (configuration not stated) the value was 98.2% (active).
Take `Cc1cc(-c2n[nH]c(=S)n2/N=C/c2ccco2)n[nH]1`: the inhibition is -0.903%.
For `O=C(CN1C(=O)c2ccc([N+](=O)[O-])cc2C1=O)Nc1nnc(C2CC2)s1` the value was -1.72%; for `CCOc1ccc2[nH]c(C(=O)N/N=C/c3cccc(OC)c3OC)cc2c1`, -44.7%.
For `C=CCn1c(Cn2nnc3ccccc32)nnc1SCC(=O)N/N=C/c1cc(Br)cc(OC)c1O` the value was 98.4% (active).
Regarding `CC(C)(C)Nc1c(N)c(=O)oc2ccccc12`, the inhibition was 72.1%.
For `S=C(NCCc1ccccc1)NCc1ccccc1Cl` the value was 5.1%.
For `O=C(NNS(=O)(=O)c1c(F)cc(F)c(Cl)c1F)C12CC3CC(CC(C3)C1)C2` the value was -7.91%; for `Cc1ccc(C(=O)OCC(=O)NCc2cc(C)c(O)c(C)c2)cc1S(=O)(=O)N1CCCCC1`, 14.9%; for `O=C(O)c1ccc(N/N=C/c2cn(-c3ccccc3)nc2-c2cccs2)cc1`, 98.9% (active).
Then `CC1CC(=NNC(=O)C2COc3ccccc3O2)CC(C)(C)C1` (configuration not stated), with 14.3%; and `CCCN(CC(=O)NC(=O)NC1CCCCC1)CC(=O)Nc1cc(Cl)ccc1Cl`, with -2.78%.
`O=C(Nc1cccc(NC(=O)N2CCN(c3ccccc3)CC2)c1)N1CCN(c2ccccc2)CC1`: the inhibition is -1.81%.
Then `COc1cc(C=O)c(Br)cc1OCC(=O)NCc1ccccc1`, with -3.31%; and `CC(C)(C)OC(=O)C[C@@H]1C/C=C\C[C@H](CC(=O)N[C@@H](CO)Cc2ccccc2)C(=O)N[C@H](Cc2ccccc2)COC1=O`, with -0.505%.
With `CCc1ccc(OC(C)C(=O)Nc2ccc(S(=O)(=O)Nc3cc(C)on3)cc2)cc1` (configuration not stated), the inhibition was 9.12%.
For `C/C(CC(=O)Nc1cccc(C(F)(F)F)c1)=N\NC(=O)C(=O)NCC(C)C`, the inhibition was -10.3%.
For `Cc1ccc(-n2ncc3c(Nc4cccc(C(=O)O)c4)ncnc32)cc1` the value was 94% (active); for `O=C(Nc1cc(S(=O)(=O)N2CCOCC2)ccc1N1CCOCC1)c1c(F)cccc1Cl`, 0.0766%.
Regarding `CCCC(O)(c1ccc(OC)cc1)C(CN(C)C)c1ccccc1` (configuration not stated), the inhibition was 98.6% (active).
Then `Cc1ccc(NC(=O)c2cccc(S(=O)(=O)N3CCCc4ccccc43)c2)nc1`, with -1.14%; and `COc1ccc(S(=O)(=O)N2CCOCC2)cc1NC(=O)Cc1c(F)cccc1Cl`, with -4.89%; and `Cc1ccc(C(=O)Nc2ccccc2-c2ccccc2)cc1S(=O)(=O)Nc1ccccc1`, with -2.08%.
Then `CCc1ccc2nc(Nc3ncc(C(C)=O)c(C)n3)nc(C)c2c1`, with -4.9%; and `CC[C@@]12C(=O)N(c3ccccc3)C(=O)N1[C@H](c1ccc(Br)cc1)[C@@H]1C(=O)N(C(C)(C)C)C(=O)[C@@H]12`, with -9.54%; and `COc1cc(SC#N)ccc1N=Cc1c(C)[nH]n(-c2ccc(C)cc2)c1=O`, with 99.6% (active).
Turning to `COc1ccc(C(=O)CSc2nnc(-c3ccco3)o2)cc1`, the inhibition was 19.8%.
For `O=C(CSc1ccccc1)Nc1cccc(S(=O)(=O)N2CCOCC2)c1` the value was -1.29%; for `CC(=O)Nc1cccc(-c2nc3ccccc3s2)c1C`, -21%; for `COc1ccc(N/N=C2/CCCCC2=O)cc1`, 99.4% (active).
For `CCOC(=O)C1CCN(S(=O)(=O)c2ccc3c(c2)N(C(C)=O)CCO3)CC1` the value was 25.7%; for `COc1ccc(N2CCN(C(CNS(=O)(=O)c3ccc(C)cc3)c3ccccc3)CC2)cc1` (configuration not stated), -0.191%; for `O=C(c1cc(-c2ccc(O)cc2)on1)N1CCOCC1`, 99% (active).
Then `CCOc1ncccc1C(=O)OCC(=O)Nc1cccc(S(=O)(=O)N2CCCCCC2)c1`, with 0.144%; and `CCOc1ccc(NC(=O)c2ccc(NC(=O)COC(=O)c3ccc(NC(=O)CC#N)cc3)cc2)cc1`, with 1.83%.
Regarding `COc1ccccc1NC(=O)/C=C/C(=O)O`, the inhibition is -9.66%.
Then `Clc1ccccc1SCc1nc2ccccc2[nH]1`, with -0.577%.
Then `Cc1nnsc1C(=O)Nc1cccc(Cl)c1C`, with -1.48%; and `CCOCCn1[nH]c2ccccc2c1=O`, with 52.9%.
For `O=C(Nc1cccc(F)c1)NC1CCCCCCC1` the value was 43.5%.
Turning to `COc1ccc(-c2nc(CS(=O)CC(=O)NCc3cccnc3)c(C)o2)cc1OC` (configuration not stated), the inhibition was 99.2% (active).
With `O=C(N/N=C/c1cc(Br)c(O)c([N+](=O)[O-])c1)C(O)(c1ccccc1)c1ccccc1`, the inhibition is 14%.
